Only some compounds are listed: those with a hit (about 19% of all), similar ones and a draw of the others.
LASV entry inh = qHTS for Inhibitors of binding or entry into cells for Lassa Virus; Lassa virus pseudotype entry inhibition, cell reporter; Potency, µM (titrated, usually from 37.9 µM), without a hit: top-dose activity change, negative = inhibition, most hits filed as inhibitors; 1.2% of 300,000 active; AID 540256, 2011; calls by dose curve; tested in HEK293 cells; also: potency is read from the fitted curve at half-maximal effect; % is scaled to controls: 0 for no effect and ±100 for the full control effect; nearly all actives have a fitted effect of over 50% in size
Pf growth 48h = Primary qHTS for delayed death inhibitors of the malarial parasite plastid, 48 hour incubation; Potency, µM (doses to about 28.7 µM), for inactives: at the highest dose activity change, negative = inhibition, usual class: inhibitors; P. falciparum luciferase growth in erythrocytes, 48 h; 5.9% of 310,000 active; also: potency is read from the fitted curve at half-maximal effect; % is scaled to controls: 0 for no effect and ±100 for the full control effect
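Firefly luciferase activity from engineered P. falciparum reports growth; inhibitors lower the luminescent signal. Cultures contained 2% hematocrit erythrocytes at 0.1% final parasitemia.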
MARV entry inh = qHTS for inhibitors of binding or entry into cells for Marburg Virus | Marburg virus pseudotyped entry inhibition, cell reporter | Potency, µM (series often up to 37.8 µM), inactives show top-dose activity change, negative = inhibition, actives largely listed as inhibitors | 1.8% of 300,000 active; calls by dose curve; tested in HEK293 cells; also: potency is read from the fitted curve at half-maximal effect; % is scaled to controls: 0 for no effect and ±100 for the full control effect
Shiga toxin inh = A qHTS for Small Molecule Inhibitors of Shiga Toxin; 9.2% of 290,000 active; AID 2315, 2010; inhibition, % at 38.7 µM; Vero cells, Shiga toxin protein synthesis inhibition reporter; in the data active = inhibition mostly above about 28%, no sharp cut-off; inactive = mostly below about 43%; also: 0% is about no effect
Pf growth 96h = Primary qHTS for delayed death inhibitors of the malarial parasite plastid, 96 hour incubation; AID 504834, 2011; P. falciparum luciferase reporter growth, 96 h; Potency, µM (titrated, usually from 28.7 µM), without a hit: top-dose activity change, negative = inhibition, usual class: inhibitors; 6.9% of 320,000 active; also: potency is read from the fitted curve at half-maximal effect; % is scaled to controls: 0 for no effect and ±100 for the full control effect
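Delayed-death screen, second-generation endpoint: infected erythrocytes, 2% hematocrit, 0.05% parasitemia final; 96 hours at 37 C, 5% CO2; luciferase detection reagent; luminescence decrease equals reduced growth.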
CHX counter = Cycloheximide Counterscreen for Small Molecule Inhibitors of Shiga Toxin; cell reporter, cycloheximide protein synthesis inhibition counterscreen; max response, %; 12% of 300,000 active; in the data active = max response mostly above about 13%, no sharp cut-off; inactive = mostly below about 14%; also: read at 38.3 µM for the half of the compounds with a filed dose; 0% is about no effect
The depositor's hits bear a star; ? = inconclusive; / = no result given; [ ] = remark or other dose. Unless noted, calls follow the shape of the dose curve; as a rule, active = well fitted inhibition curve with a large enough effect; inconclusive = small, poorly fitted or top-dose-only effect, or another doubt; inactive = no such curve, though single readings can be large or run the other way.

SMILES | LASV entry inh | Pf growth 48h | MARV entry inh | Shiga toxin inh | Pf growth 96h | CHX counter
CCOC(C(=O)OCCC[N+](C)(CC)CC)(c1ccccc1)c1ccccc1 | 5.2% | 2.08µM* | -8.3% | 20.9 | / | 5.8
CCN(CC)c1ccc(NC(=O)CN2C(=O)CC(C)(C)S(=O)(=O)c3ccccc32)c(C)c1 | / | ? | -6.7% | 9.6 | 8.28µM* | 0.5
CCn1c(CNC(=O)c2ccco2)nnc1SCC(=O)c1ccccc1 | / | -1.0% | / | -1.5 | 16.3% | 1.2
Cc1nc(-c2cccc(S(=O)(=O)N3CC(C)CC(C)C3)c2)cs1 (stereo not drawn) | -1.0% | ? | -6.9% | -9.0 | ? | -3.9
O=C(c1ccc(F)cc1)C1CCN(CCn2c(=O)[nH]c3ccccc3c2=O)CC1 | -0.2% | 6.57µM* | 11.2µM* | -11.8 | 10.7µM* | -5.9
Cc1ccc(Cn2c(N3CCCCCC3)nc3c2c(=O)[nH]c(=O)n3C)cc1 | -7.8% | 4.15µM* | ? | -11.4 | / | 1.5
CC(CNC1CCCCC1)OC(=O)c1ccccc1 (stereo not drawn) | / | 0.8% | / | / | -2.8% | /
COc1ccc(CCN2C(=O)CC(Cc3cccc(C)c3)C2=O)cc1OC (stereo not drawn) | -4.0%[46.1 µM] | -23.1% | -3.6%[46.1 µM] | 16.5 | -1.4% | 11.9
Cc1cccc(N2CCN(C(=O)Cc3ccccc3[N+](=O)[O-])CC2)c1C | / | 15.1% | / | 24.3 | -22.2% | 26.9*
CCCOc1ccc(/C=N/Nc2ccc(C(=O)O)cc2)c(OCCC)c1 | ? | 147.8% | 13.5%[46.1 µM] | 120.9* | -9.5% | 38.4*
N#C/C(=C\c1cccnc1)C(=O)Nc1ccccc1 | 4.5% | 30.4% | -1.5% | 19.3 | -4.2% | 17.9*
O=C(c1cc2cc3ccc(Cl)cc3nc2o1)N1CCN(Cc2ccc3c(c2)OCO3)CC1 | 10.4% | / | 11.0%[46.1 µM] | / | / | /
Cc1c(-c2nc(N)nc(Nc3ccccc3F)n2)oc2ccccc12 | ? | 100.3% | -17.0% | 186.8* | / | 57.1*
O=C(COc1ccccc1)NC(=S)Nc1cccc(NC(=O)c2ccccc2Cl)c1 | 14.5% | 10.6% | 14.3% | 18.0 | 236.1% | 11.1
CCCCNc1nc2ccccc2n1CC(=O)N1CCc2ccccc2C1 | -6.2% | 11.7µM* | -9.6% | -13.4 | 3.7µM* | -9.7
COC(=O)c1ccc(C(C(=O)NC2CCCCC2)N(Cc2ccccc2)C(=O)Cc2cccs2)cc1 (stereo not drawn) | ? | -7.7% | -5.9% | -6.1 | -27.2% | -1.5
Nn1c(-c2cccs2)nc2sc3c(c2c1=O)CCCC3 | ? | 239.9% | ? | 108.4* | 269.5% | 34.8*
COc1cc(-c2nnc(-c3ccco3)o2)ccc1OCc1ccccc1 | -14.9% | ? | -14.8% | 58.7* | -20.0% | 38.7*
C=CCn1c(SCC(=O)c2cccs2)nc2sc(C)cc2c1=O | ? | -9.9% | -27.1%[46.1 µM] | -4.3 | 18.1%[5.75 µM] | 1.2
CN1/C(=C\C=Nc2ccccc2)C(C)(C)c2ccccc21 | ? | ? | ? | -15.5 | ? | -2.3
CCOCCCNCc1cccc(OCc2ccc(F)cc2)c1 | -9.3% | ? | ? | 10.8 | 11.7µM* | -3.8
CCN1CCN(CC(=O)Nc2nc3ccccc3s2)CC1 | / | 41.7% | / | 5.9 | 77.4% | 11.8
Cc1cccc2c1-c1sc(C(=O)NCCCN3CCN(c4ccccc4F)CC3)cc1CO2 | / | / | 11.2µM* | / | / | /
N/C(=N\N=C/c1ccc(F)cc1)N/N=C\c1ccc(F)cc1 | / | 0.738µM* | / | 21.9 | ? | 11.1*
Cc1c(N=N/C(C(=O)Nc2ccccc2)=C(/O)c2ccccc2)c(=O)n(-c2ccccc2)n1C | -21.8% | ? | ? | -2.1 | 3.7µM* | 10.6

High-throughput results from PubChem.
